The values that follow come from PubChem BioAssay (NCATS).

Values joined by “and” are separate entries in the source; they are usually repeats but may differ in a detail not shown here. Equal entries are not always repeated. Records with an inconclusive call do not appear. Active and inactive are the calls of the source. Unless noted, the call rests on the fitted dose curve; in most records, active means well fitted curve in the direction sought with a large enough effect; inconclusive means small, poorly fitted or top-dose-only effect, or another doubt; inactive means no such curve, though single readings can be large; an effect the other way counts as inactive or inconclusive.

A short description of assay [1]: AP1 Signaling Pathway (AID 357; active means well fitted curve in either direction with a large enough effect, not every such curve was filed as active;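 further: ME-180 reporter cells stimulated with EGF at its EC50 level; on the % scale 0 is the no-effect control and ±100 the full control effect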). Particulars: ME-180 AP-1-bla reporter, EGF-induced, beta-lactamase ratio, 5 h; at 7.69 µM (top of the series) unless noted. In a few lines:
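First, ME-180 AP-1-bla cells were cultured overnight at 37 °C in low-serum Opti-MEM. Next, titrated compounds with EC50 EGF were incubated 5 hours. Finally, CCF4 was added for 2.5 hours and the 460/530 nm ratio recorded.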

The nature of assay [2]: Stat Signaling Pathway (AID 446; active means well fitted curve in either direction with a large enough effect, not every such curve was filed as active;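 further: ME-180 cervical cancer cells given 40 pM IL-6 alongside compound; SIE-controlled beta-lactamase reporter measured as 460/530 nm FRET emission ratio; on the % scale 0 is the no-effect control and ±100 the full control effect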). Particulars: ME-180 (cervical carcinoma) SIE beta-lactamase reporter, IL-6 stimulated, 5 h; at 7.69 µM (top of the series) unless noted. The essentials:
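Normalization used AC90 stimulation (300 pM IL-6) and AC90 inhibition (125 nM pan-JAK inhibitor at 40 pM IL-6). The underlying signal is SIE-driven beta-lactamase in ME-180 cells after 5 h IL-6 exposure with compound.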

In assay [3] the target is Glucocorticoid receptor (Homo sapiens) (UniProt P04150). The experiment in a line: GR-EFC Redistribution (AID 451; calls by dose curve; further: potency means the concentration at half of the fitted maximal effect). Particulars: CHO-K1 GR-EFC translocation, beta-gal luminescence, 2 h. In a few lines:
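CHO-K1 cells expressing nuclear EA and GR-ED fragments of b-gal; compounds titrated up to 46 uM final, 2 h at 37 C. GR nuclear translocation read as complemented b-gal luminescence after 1 h RT detection.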

For assay [4], the target named is Mitogen-activated protein kinase 10 (Mus musculus) (UniProt Q61831). The experiment in a line: JNK3 AlphaScreen Assay (AID 530; active means well fitted curve in either direction with a large enough effect, not every such curve was filed as active;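 further: kinase came from lysate of stimulated human HepG2 cells; signal reports phosphorylation of biotinylated GST-cJun 1-79 at Ser73 with 10 µM ATP; on the % scale 0 is the no-effect control and ±100 the full control effect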). In a few lines: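 Activity was read by AlphaScreen after JNK3-containing HepG2 lysate (cytokine pre-activated) phosphorylated biotinylated GST-cJun with 10 uM ATP at room temperature. Phospho-Ser73 cJun antibody with Protein-A acceptor beads provided detection.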
A general note: Bead proximity is the source of the signal in Alpha formats.

In assay [5] the target is 3',5'-cyclic-AMP phosphodiesterase 4B (Homo sapiens) (UniProt Q07343). The experiment in a line: qHTS Assay for Inhibitors of PDE-IV (AID 607; active means well fitted activation curve with a large enough effect in the main read-out, with a control signal flat, not every such curve was filed as active; further: % of control where 0% means no effect). The essentials: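 HEK293 ACTOne cells with CNG channel (1000/well), endogenous PDE4; membrane potential dye, compounds up to 22.9 uM final. Fluorescence Ex 535/Em 590; RO 20-1724 (100 uM final) as reference.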
Sequence of 3',5'-cyclic-AMP phosphodiesterase 4B (Homo sapiens) (Q07343 whole entry, looked up): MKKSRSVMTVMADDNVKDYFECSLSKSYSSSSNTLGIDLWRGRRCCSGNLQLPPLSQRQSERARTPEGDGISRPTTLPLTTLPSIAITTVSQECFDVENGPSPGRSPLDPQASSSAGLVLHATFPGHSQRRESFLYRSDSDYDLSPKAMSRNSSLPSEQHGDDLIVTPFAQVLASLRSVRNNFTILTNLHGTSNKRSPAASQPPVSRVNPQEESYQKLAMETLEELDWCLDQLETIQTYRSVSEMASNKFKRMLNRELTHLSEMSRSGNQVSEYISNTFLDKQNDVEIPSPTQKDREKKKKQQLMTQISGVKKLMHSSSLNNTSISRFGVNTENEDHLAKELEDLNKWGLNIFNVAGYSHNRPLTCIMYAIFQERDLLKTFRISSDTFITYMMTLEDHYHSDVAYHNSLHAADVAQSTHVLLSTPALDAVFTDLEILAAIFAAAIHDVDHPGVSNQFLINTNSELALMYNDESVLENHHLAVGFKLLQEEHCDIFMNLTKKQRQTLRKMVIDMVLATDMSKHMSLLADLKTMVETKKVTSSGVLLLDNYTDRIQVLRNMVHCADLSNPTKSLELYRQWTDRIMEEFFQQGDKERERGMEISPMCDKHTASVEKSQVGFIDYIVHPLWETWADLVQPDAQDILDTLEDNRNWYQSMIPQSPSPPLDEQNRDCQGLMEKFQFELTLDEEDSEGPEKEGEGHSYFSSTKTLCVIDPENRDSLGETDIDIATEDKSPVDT
Assay [6] addresses Cytochrome P450 3A4 (Homo sapiens) (UniProt P08684). Nature of the assay: qHTS Assay for Activators of Cytochrome P450 3A4 (AID 885). Further: nearly all actives have a fitted effect of over 65% in size. Further: potency means the concentration at half of the fitted maximal effect. The essentials: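 Human CYP3A4 dealkylates Luciferin-PPXE to luciferin, which luciferase detection converts to light. Substrate was at its KM (25uM), buffer 200mM KPO4, reaction 60 min at RT.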
(In general: qHTS replaces the single test concentration by a dilution series.)

Assay [7] is described as follows: Primary qHTS for small molecule stabilizers of the endoplasmic reticulum resident proteome: Secreted ER Calcium Modulated Protein (SERCaMP) assay (AID 1508630). Further: on the % scale 0 is the no-effect control and ±100 the full control effect. The essentials:
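The SH-SY5Y reporter protocol was run at 3 concentrations up to 38.3 uM (primary) or 11 concentrations (follow-up): 16 h compound, 100 nM thapsigargin for 4 h, then extracellular luciferase luminescence.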

The target of assay [8] is Lysosomal acid glucosylceramidase (Homo sapiens) (UniProt P04062). The experiment in a line: Glucocerebrosidase-p2 (AID 348; in the data active means potency below about 10 µM; further: potency means the concentration at half of the fitted maximal effect). Particulars: purified GBA, blue fluorogenic substrate, 40 min. The essentials:
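Normal human glucocerebrosidase (0.2 nM) with blue fluorogenic substrate (80 uM final) in citrate/phosphate pH 5.9 with 10mM sodium taurocholate, 0.01% tween-20; 40 min RT, NaOH/glycine stop; fluorescence Ex 365/Em 440; AC50 from a titration from 0.6 nM upwards.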

In assay [9] the target is Cytochrome P450 1A2 (Homo sapiens) (UniProt P05177). Nature of the assay: p450-cyp1a2 (AID 410; calls by dose curve; further: potency means the concentration at half of the fitted maximal effect). In a few lines: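 O-Demethylation of luciferin 6' methyl ether by human CYP1A2 is monitored as luciferase luminescence. Substrate sits at Km (100uM); enzyme is 20nM. Values are scaled to 57 uM furafylline as maximal inhibition.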
Sequence of Cytochrome P450 1A2 (Homo sapiens) (P05177 whole entry, looked up): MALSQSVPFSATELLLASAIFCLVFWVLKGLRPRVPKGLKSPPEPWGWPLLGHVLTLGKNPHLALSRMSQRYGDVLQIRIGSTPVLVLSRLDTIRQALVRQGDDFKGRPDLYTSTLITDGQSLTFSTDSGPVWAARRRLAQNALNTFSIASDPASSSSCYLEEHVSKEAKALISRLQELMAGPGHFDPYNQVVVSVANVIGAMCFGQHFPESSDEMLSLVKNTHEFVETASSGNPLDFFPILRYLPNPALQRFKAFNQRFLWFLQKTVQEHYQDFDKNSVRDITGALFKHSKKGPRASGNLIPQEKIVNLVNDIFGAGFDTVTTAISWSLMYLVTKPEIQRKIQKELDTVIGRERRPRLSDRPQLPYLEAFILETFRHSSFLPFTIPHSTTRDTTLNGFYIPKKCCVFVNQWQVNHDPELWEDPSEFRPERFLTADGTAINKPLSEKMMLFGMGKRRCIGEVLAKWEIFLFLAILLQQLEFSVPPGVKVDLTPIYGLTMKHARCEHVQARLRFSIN
Assay [10] in a line: NFAT Signaling Pathway (AID 444; active means well fitted curve in either direction with a large enough effect, not every such curve was filed as active). Particulars: Jurkat NFAT-bla M1, carbachol, beta-lactamase ratio, 5 h; at 7.69 µM (top of the series) unless noted. The essentials:
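Jurkat cells with NFAT-driven β-lactamase reporter and co-expressed M1 receptor, stimulated with carbachol (final 1 uM, ~EC50), compound titration, 5 h at 37 °C. CCF4 loaded 1 h at RT; 460/530 nm ratio gave %activity and AC50.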

Assay [11] concerns the target Glucocorticoid receptor (Homo sapiens) (UniProt P04150). The experiment in a line: GR-GFP Redistribution (AID 450;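 active means compounds whose dose series gives a full or clear partial fitted curve of increased nuclear translocation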; further: potency means the concentration at half of the fitted maximal effect). Particulars: U2OS GR-GFP nuclear translocation, laser cytometry, 2 h.
Assay [12] has as its target Cytochrome P450 3A4 (Homo sapiens) (UniProt P08684). Nature of the assay: qHTS Assay for Inhibitors and Substrates of Cytochrome P450 3A4 (AID 884). Further: nearly all actives have a fitted effect of over 50% in size. Further: potency means the concentration at half of the fitted maximal effect. The essentials:
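Luminescent readout of luciferin produced by CYP3A4 (20 nM) dealkylation of Luciferin-PPXE, 25 uM (its KM). NADPH-driven reaction ran 60 min at RT after 10 min compound preincubation; data scaled to 57 uM ketoconazole as 100% inhibition.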

Assay [13] can be described thus: qHTS Assay for Lipid Storage Modulators (AID 1519; calls by dose curve). Particulars: Drosophila S3 cells, BODIPY lipid droplet/cell ratio, laser cytometry, cells loaded with oleic acid. The essentials:
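Cells seeded at 5,000 per well were treated with compounds over a concentration series and loaded with oleic acid (400 uM, as added). Lipid droplet fluorescence (488 nm excitation, 500-530 nm channel) was read by laser-scanning cytometry and normalized to 20 uM Triacsin C.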

Assay [14] has as its target Ubiquitin carboxyl-terminal hydrolase 1 (Homo sapiens) (UniProt O94782). The experiment in a line: Inhibitors of USP1/UAF1: Pilot qHTS (AID 504865).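 Further: rhodamine fluorescence freed from ubiquitin-rhodamine substrate followed over time; top concentration of the series differs between compounds; on the % scale 0 is the no-effect control and ±100 the full control effect; nearly all actives have a fitted effect of over 35% in size.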 The essentials:
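1nM USP1/UAF1 + cpd, 15 min RT; start w/ Ub-Rho 150nM final; kinetic FL 480/540 nm, 6 reads q60 s. Buffer 50mM HEPES pH 7.8, 0.5mM EDTA, 1mM TCEP, 0.01% Tween-20, 0.1 mg/ml BSA.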

In assay [15] the target is Rap guanine nucleotide exchange factor 3 (Homo sapiens) (UniProt O95398). The experiment in a line: Confirmatory qHTS for antagonist of cAMP-regulated guanine nucleotide exchange factor 3 (EPAC1) (AID 1645880).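 Further: plate controls were DMSO only for no effect and full effect of the ATA control for full effect; nearly all actives have a fitted effect of over 55% in size.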 The essentials: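 Released BODIPY-GDP fluoresces less than Rap1-bound BODIPY-GDP; the signal is followed at 480/540 nm at 5-min intervals over 30 min, after 5 min at room temperature. Reactions contain 100 nM EPAC1, 250 nM RAP1B-BODIPY-GDP and 50 uM GDP; results are normalized to ATA and DMSO.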
Sequence of Rap guanine nucleotide exchange factor 3 (Homo sapiens) (O95398 whole entry, looked up): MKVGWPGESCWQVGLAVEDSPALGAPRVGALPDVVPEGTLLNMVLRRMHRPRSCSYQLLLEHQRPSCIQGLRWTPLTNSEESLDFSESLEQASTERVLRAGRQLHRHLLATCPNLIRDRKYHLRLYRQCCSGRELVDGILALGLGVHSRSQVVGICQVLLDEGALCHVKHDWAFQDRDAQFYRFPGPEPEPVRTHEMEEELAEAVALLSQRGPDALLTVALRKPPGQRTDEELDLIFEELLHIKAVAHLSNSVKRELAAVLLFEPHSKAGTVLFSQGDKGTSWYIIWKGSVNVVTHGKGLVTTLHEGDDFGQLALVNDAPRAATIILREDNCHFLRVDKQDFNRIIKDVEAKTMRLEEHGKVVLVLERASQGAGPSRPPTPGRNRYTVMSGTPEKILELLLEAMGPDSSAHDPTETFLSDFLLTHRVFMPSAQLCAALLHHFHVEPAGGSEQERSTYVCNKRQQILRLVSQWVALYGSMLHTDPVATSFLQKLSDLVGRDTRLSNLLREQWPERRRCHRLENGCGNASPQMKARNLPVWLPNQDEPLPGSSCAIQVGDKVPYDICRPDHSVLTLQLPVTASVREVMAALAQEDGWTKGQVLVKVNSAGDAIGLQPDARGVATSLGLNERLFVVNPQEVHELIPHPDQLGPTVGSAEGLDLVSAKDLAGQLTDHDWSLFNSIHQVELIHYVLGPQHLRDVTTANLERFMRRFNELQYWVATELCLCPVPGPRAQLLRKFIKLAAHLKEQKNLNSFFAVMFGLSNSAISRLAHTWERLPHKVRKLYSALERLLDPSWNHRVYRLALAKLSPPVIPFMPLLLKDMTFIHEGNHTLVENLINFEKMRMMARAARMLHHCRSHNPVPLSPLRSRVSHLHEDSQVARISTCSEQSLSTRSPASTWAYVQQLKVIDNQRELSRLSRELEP

Assay [16] has the same target. The experiment in a line: Confirmatory qHTS for agonist of cAMP-regulated guanine nucleotide exchange factor 3 (EPAC1) (AID 1645881).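 Further: EPAC1 catalysed release of BODIPY-GDP from Rap1B seen as fluorescence loss; 100% = effect of cAMP agonist control; nearly all actives have a fitted effect of over 75% in size.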
Assay [17] addresses Rap guanine nucleotide exchange factor 4 (Homo sapiens) (UniProt Q8WZA2). Nature of the assay: Confirmatory qHTS for agonist of cAMP-regulated guanine nucleotide exchange factor 4 (EPAC2) (AID 1645884).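 Further: nucleotide exchange releases bodipy-GDP from Rap1 and this lowers its fluorescence; on the % scale 0 is the no-effect control and ±100 the full control effect; nearly all actives have a fitted effect of over 65% in size.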
The target is the same in assay [18]. The experiment in a line: Confirmatory qHTS for antagonist of cAMP-regulated guanine nucleotide exchange factor 4 (EPAC2) (AID 1645885). Further: on the % scale 0 is the no-effect control and ±100 the full control effect; nearly all actives have a fitted effect of over 25% in size.
Assay [19] is described as follows: Confirmation and Secondary Assay for Modulators of Hemoglobin Beta Chain Splicing at IVS2 654 locus (AID 910).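 Further: HeLa cells stably carrying EGFP split by mutant beta-globin IVS2-654 intron; % of control where 0% means no effect.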 In a few lines: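 HeLa cells stably expressing EGFP interrupted by β-globin IVS2-654 intron, seeded overnight in Opti-MEM/2% FCS, then treated 2 days at 37 °C. Restored splicing read as total peak GFP intensity per well by laser scanning cytometry (488 nm excitation, 500–520 nm emission); 500 nM antisense PNA as control.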

Assay [20] can be described thus: Confirmation and Secondary Assay for Modulators of Hemoglobin Beta Chain Splicing at IVS2 705 locus (AID 930).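 Further: HeLa cells stably expressing the EGFP-705 splicing reporter; GFP fluorescence per well restored by corrected splicing of the IVS2-705 intron in EGFP; % of control where 0% means no effect.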 In a few lines: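 HeLa EGFP-705 reporter; 500 cells/well, o/n 37C 5% CO2; cpd 2 d; 488 ex/500-520 em laser scan; total peak GFP intensity/well. Ref: 500 nM […] antisense PNA.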
Where [21] appears, read: measured here: cell count channel max response.
Setting [22] is: measured here: lipid channel max response.

Sequence of Glucocorticoid receptor (Homo sapiens) (P04150 whole entry, looked up, the tested form may be a part): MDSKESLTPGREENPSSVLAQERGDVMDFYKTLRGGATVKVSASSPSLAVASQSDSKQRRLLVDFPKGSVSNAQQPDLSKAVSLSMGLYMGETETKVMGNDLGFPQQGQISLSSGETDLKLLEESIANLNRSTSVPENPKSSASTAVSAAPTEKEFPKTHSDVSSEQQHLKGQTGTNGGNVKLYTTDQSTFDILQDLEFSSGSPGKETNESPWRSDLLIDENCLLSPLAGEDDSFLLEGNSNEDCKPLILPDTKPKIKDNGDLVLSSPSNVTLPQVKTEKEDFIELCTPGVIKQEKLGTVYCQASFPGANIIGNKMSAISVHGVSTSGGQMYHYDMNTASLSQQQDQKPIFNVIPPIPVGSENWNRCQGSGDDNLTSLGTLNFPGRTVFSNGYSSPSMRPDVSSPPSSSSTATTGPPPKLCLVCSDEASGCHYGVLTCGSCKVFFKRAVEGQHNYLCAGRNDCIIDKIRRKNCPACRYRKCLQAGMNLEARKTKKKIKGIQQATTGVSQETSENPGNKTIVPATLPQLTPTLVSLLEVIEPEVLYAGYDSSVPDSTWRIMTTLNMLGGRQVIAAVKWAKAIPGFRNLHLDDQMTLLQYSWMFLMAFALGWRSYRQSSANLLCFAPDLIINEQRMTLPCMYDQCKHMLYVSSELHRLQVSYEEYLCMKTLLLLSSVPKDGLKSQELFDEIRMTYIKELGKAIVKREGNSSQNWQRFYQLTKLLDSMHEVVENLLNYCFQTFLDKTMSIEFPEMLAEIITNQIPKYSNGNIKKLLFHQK
Sequence of Ubiquitin carboxyl-terminal hydrolase 1 (Homo sapiens) (O94782 whole entry, looked up): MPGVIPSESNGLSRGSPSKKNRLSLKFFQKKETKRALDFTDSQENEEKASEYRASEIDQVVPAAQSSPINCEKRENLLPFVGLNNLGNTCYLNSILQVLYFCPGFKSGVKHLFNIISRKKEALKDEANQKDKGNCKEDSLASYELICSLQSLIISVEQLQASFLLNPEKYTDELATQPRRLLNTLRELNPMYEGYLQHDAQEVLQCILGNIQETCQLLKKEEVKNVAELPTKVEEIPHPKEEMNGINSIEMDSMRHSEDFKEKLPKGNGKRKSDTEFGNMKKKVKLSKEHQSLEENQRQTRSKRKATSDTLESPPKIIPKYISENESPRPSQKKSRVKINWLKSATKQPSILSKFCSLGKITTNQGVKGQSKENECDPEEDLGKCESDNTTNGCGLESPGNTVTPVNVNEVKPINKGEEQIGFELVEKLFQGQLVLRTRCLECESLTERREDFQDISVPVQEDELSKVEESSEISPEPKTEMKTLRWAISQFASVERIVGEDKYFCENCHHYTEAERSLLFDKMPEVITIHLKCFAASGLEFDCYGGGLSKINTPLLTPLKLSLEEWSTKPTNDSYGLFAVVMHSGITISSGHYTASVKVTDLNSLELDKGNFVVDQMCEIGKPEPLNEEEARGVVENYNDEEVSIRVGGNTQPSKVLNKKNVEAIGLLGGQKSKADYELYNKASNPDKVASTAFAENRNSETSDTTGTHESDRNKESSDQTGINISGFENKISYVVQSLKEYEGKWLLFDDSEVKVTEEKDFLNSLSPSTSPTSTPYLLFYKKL
Sequence of Cytochrome P450 3A4 (Homo sapiens) (P08684 whole entry, looked up): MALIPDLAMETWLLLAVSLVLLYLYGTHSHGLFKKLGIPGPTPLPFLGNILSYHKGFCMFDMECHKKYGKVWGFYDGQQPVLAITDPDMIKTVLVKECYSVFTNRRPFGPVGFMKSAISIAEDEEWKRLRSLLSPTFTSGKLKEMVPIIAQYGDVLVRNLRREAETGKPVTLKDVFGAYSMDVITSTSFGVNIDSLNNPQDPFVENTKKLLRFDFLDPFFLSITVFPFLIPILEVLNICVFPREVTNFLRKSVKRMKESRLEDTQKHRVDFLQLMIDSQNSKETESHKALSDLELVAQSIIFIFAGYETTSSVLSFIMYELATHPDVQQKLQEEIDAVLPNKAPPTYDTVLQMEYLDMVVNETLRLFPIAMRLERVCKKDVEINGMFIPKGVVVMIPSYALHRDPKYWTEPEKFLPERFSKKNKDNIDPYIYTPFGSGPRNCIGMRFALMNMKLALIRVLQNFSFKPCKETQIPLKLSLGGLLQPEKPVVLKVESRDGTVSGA
Sequence of Lysosomal acid glucosylceramidase (Homo sapiens) (P04062 whole entry, looked up): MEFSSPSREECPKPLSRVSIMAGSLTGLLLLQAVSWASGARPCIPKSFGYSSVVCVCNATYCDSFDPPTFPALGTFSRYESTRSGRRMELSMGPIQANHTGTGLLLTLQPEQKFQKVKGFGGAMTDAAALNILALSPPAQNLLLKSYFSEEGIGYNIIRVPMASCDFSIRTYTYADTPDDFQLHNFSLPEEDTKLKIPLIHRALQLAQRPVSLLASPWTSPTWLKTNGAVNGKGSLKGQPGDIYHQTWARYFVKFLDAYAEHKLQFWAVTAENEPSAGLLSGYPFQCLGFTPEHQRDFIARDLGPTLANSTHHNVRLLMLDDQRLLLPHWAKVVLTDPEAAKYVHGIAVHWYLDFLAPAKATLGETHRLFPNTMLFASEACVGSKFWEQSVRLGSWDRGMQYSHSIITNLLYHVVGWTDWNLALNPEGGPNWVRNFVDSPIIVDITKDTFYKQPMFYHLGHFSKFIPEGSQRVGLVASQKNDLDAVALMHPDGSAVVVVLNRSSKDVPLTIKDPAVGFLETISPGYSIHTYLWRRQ

`CC(C)CN1CCCC2(CCN(C(=O)c3ccco3)CC2)C1`: the activity change, negative = inhibition in assay [1] is -0.809% (inactive). The activity, negative = inhibition in assay [2] is 2.64% (inactive). In assay [3], the Potency is > 46 µM (inactive). For the same compound, the Potency result in [4], in [5] and in assay [6] was “inactive” in each case. Further, in assay [7], the result was inactive.
For the compound `COc1cccc(-c2cc(NCCc3c[nH]c4ccc(OC)cc34)ncn2)c1`, the Potency in [8] is > 11.4 µM (inactive); in assay [9], 0.794 µM (active); in [11], > 46 µM (inactive); in assay [3] it was > 46 µM (inactive); in assay [12], 7.94 µM (active). The activity change, negative = inhibition in [1] is -7.38% (inactive); in [10], -9.49% (inactive); in assay [13] (at 57.5 µM (top of the series)), 7.02% (inactive). For the same compound, the activity, negative = inhibition in [2] was -5.09% (inactive). Besides, the Potency result in assay [5], in assay [6], in assay [14], in assay [15], in assay [16] and in assay [17] was “inactive” each time. Besides, the Potency entry in assay [18] was “inactive”. The figures for the max response in assay [13] (setting [21]) and in [13] (setting [22]) were 8.88% and 13.2%, respectively.
In the case of `CC(C)(C)c1cc(C(=O)/C=C/c2ccc(C(=O)O)cc2)cc(C(C)(C)C)c1`, in assay [12], the Potency is 20 µM (active). Also, the Potency entry in [6] is “inactive”. In addition, the outcome in [7] was inactive.
For the compound `CCCCCCCNS(=O)(=O)c1cccc2c(Cl)cccc12`, the Potency in [9] is 6.31 µM (active); in assay [11], > 46 µM (inactive); in assay [3], > 46 µM (inactive); in [12], 7.94 µM (active). Besides, the Potency entry in assay [6] is “inactive”. Moreover, in [7], the result was inactive.
On to `O=c1ccc2cc(O)c(O)cc2o1`, for which the activity change, negative = inhibition was 12.2% [at 17.2 µM] (inactive) in [1], 28.9% [at 17.2 µM] (inactive) in [10], -3.37% (inactive) in assay [13] (at 25.7 µM (top of the series)) and -7.91% (inactive) in [13] (at 57.5 µM (top of the series)). Besides, the Potency in assay [11] and in assay [3] was > 20.6 µM (inactive) in each case. Further, the Potency result in assay [4], in assay [5], in [12], in assay [6], in [19] and in [14] was “inactive” throughout. For the same compound, the call in assay [20] was inactive. The max response in [13] (setting [21]) was -16.4% and -4.98%; in assay [13] (setting [22]), -18.9% and -8.28%.
`Cc1[nH]ccc2c1[nH]c1cc(=O)ccc12`: the activity change, negative = inhibition in assay [10] was -37.6% [at 17.2 µM] (inactive); in assay [13] (at 25.7 µM (top of the series)) it was -0.514% (inactive); in assay [13] (at 57.5 µM (top of the series)), 6.27% (inactive). Further, in assay [2], the activity, negative = inhibition is 4.88% [at 17.2 µM] (inactive). In addition, the Potency in assay [11] was > 20.6 µM (inactive) and > 46 µM (inactive); in assay [3], > 20.6 µM (inactive) and > 46 µM (inactive). Besides, the Potency result in assay [4], in [5], in assay [19] and in assay [14] was “inactive” throughout. In addition, the max response in assay [13] (setting [21]) was 11.1% and 0.549%; in [13] (setting [22]), 9.17% and 10.7%.
In the case of `N#CCCn1c(=O)c(-c2ccc(F)cc2)nc2cnc(Oc3cccc(Cl)c3)nc21`, the results for the Potency in assay [9], in assay [11] and in assay [3] were 0.501 µM (active), > 9.22 µM (inactive) and > 46 µM (inactive), respectively. The Potency entry in assay [4] and in [5] was “inactive” throughout. Also, the result in assay [7] was inactive.
Consider `CC[C@@H]1Cn2c(c3nc(-c4ccccc4)nc-3n(C)c2=O)N1`, for which, in assay [12], the Potency entry was “inactive”. The Potency in assay [6] is 12.6 µM (active). For the same compound, in [7], the outcome was inactive.
